Only some compounds are listed: those with a hit (about 1.9% of all), similar ones and a draw of the others.
APP transl inh = inhibitors of APP translation via 5'UTR reporter, primary screen, APP 5'UTR luciferase, SH-SY5Y cells. SH-SY5Y APP 5'UTR-luciferase reporter, luminescence. inhibition, % at 2 µM. 190,000 tested, 0.82% active;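 active means inhibition above a set limit, derived from the sample mean plus 3 SD, cut at about 45% in these data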
BaF3 parental = parental Ba/F3 cell viability inhibition, counter-screen for JAK2V617F inhibitor project, murine pro-B, CellTiter-Glo luminescence. CellTiter-Glo ATP luminescence. inhibition, % at 5.6 µM. 220,000 tested, 1.1% active;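 active means inhibition above a per-campaign cutoff, the mean inhibition of all tested compounds plus 3 SD, cut at about 27% in these data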;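 further: 0% = DMSO wells and 100% = JAK Inhibitor I control wells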
Ba/F3 V617F tox = reduced viability of JAK2V617F-dependent Ba/F3 cells, primary screen, JAK2V617F inhibitor project, cell-based, Ba/F3 EpoR-JAK2V617F, luminescence; ATP luminescence; inhibition, % at 5.6 µM; 220,000 tested, 1.1% active;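 active means inhibition above the campaign mean plus 3 SD over all tested compounds, cut at about 24% in these data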;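 further: cytokine-independent growth of Ba/F3 cells driven by EpoR plus mutant JAK2; 0% = DMSO-treated cells and 100% = JAK inhibitor I control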
KLF5 inh = KLF5 expression inhibitors, primary screen, DLD-1 cells, luminescence. inhibition, % at 5 µM. 290,000 tested, 0.23% active. AID 1700, 2009. DLD-1 KLF5 promoter-luciferase reporter;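 active means inhibition above a per-plate limit of that plate's mean compound inhibition plus 3 SD, cut at about 60% in these data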;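 further: 0% = DMSO wells and 100% = LY294002 at 200 µM; higher means less KLF5 promoter-driven luciferase light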
IEC-6 tox = cytotoxicity in IEC-6 intestinal epithelial cells, primary screen, cytotoxicity control for KLF5 inhibitor project, cell-based, luminescence. IEC-6 cytotoxicity, luminescence viability. inhibition, % at 5 µM. 290,000 tested, 0.78% active; in the data active means inhibition above about 22%;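 further: 0% = plate median of test compound wells and 100% = cytotoxic reference compound wells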
Starred values were filed as active, the others as inactive; . = no result shown.

SMILES	APP transl inh	BaF3 parental	Ba/F3 V617F tox	KLF5 inh	IEC-6 tox
Cn1c(N)c(C(=O)CSc2nc(N)cc(N)n2)c(=O)n(C)c1=O	2	6	2	-2	1
CCOC(=O)c1c(C)[nH]c(C(=O)OCC(=O)Nc2cc(C)ccc2OC)c1C	-14	0	-5	-4	1
CCCc1nc(SCC(=O)Nc2cc(C)on2)c2ccccc2n1	-4	5	5	7	12
COc1ccc(C2c3ccc(O)cc3Oc3ncn4nc(-c5cccnc5)nc4c32)cc1OC (stereo unspecified)	.	2	9	-2	-4
O=C(NCCc1csc(-c2cccnc2)n1)c1ccco1	3	96*	-4	-27	4
CCOC(=O)c1ccc2c(c1)[n+](CC)c(C)n2-c1ccccc1	17	76*	38*	-17	-6
COc1ccc2c(c1)c(CC(=O)Nc1nnc(C3CC3)s1)c(C)n2C(=O)c1ccc(Cl)cc1	.	38*	17	-8	7
COc1cc([C@@H]2C[C@H]3CN(c4ccccc4)C(=O)[C@]34CCCN24)cc(OC)c1OC	-1	4	0	-37	-6
Cc1ccc(O)c(NC(=O)CCC2CCCCC2)c1	-64	58*	73*	-105	-2
COc1ccccc1NC(=S)N(Cc1ccco1)Cc1cc2cc(C)c(C)cc2[nH]c1=O	92*	7	9	-5	3
Cc1sc2ncnc(Sc3nnnn3-c3ccccc3)c2c1C	5	4	-2	-20	2
Cc1ccc(S(=O)(=O)NCc2ccncc2)cc1	11	47*	37*	-7	8
COc1ccc(CS(=O)(=O)CC(C)(O)c2ccccc2Cl)cc1 (stereo unspecified)	.	.	.	-10	-1
CCn1cc([N+](=O)[O-])c(C(=O)Nc2nc3ccc(OC)cc3s2)n1	-90	3	2	-38	-2
CC(=O)Nc1ccc(C2=NN(Cc3nnc(-c4ccccc4)o3)C(=O)SC2)cc1	-7	6	-1	-9	4
Cn1c(=O)n(C)c2cc(NS(=O)(=O)c3ccc(C(C)(C)C)cc3)ccc21	0	30*	12	-22	9
CCC(C)n1cnc2c(=O)oc3ccccc3c21 (stereo unspecified)	88*	5	2	-11	11
Brc1ccc2c(c1)C(C1=NCCN1)c1ccccc1CS2 (stereo unspecified)	94*	66*	74*	59	67*
COc1ccc(-c2cc(C(F)F)n3ncc(C(=O)N4CCc5ccccc54)c3n2)cc1	87*	5	-1	3	0
Cc1ccc2nccc(C(=O)N3CCCC(N4CCN(c5ccc(F)cc5)CC4)C3)c2c1 (stereo unspecified)	.	.	.	-11	-3
Cc1ccc(Nc2cc(C)nn2-c2nc(C)cc(C)n2)cc1	6	6	3	24	30*
Cc1cccc(NC(=S)N=Nc2c(O)n(C)c3ccc(S(=O)(=O)N4CCOCC4)cc23)c1	66*	0	-7	-6	-3
Cc1cccc(OCC(O)CN2CC3(C)CC2CC(C)(C)C3)c1 (stereo unspecified)	49*	4	-2	-21	-4
O=C1c2ccccc2CN1Cc1ccccc1	.	.	.	2	5
CCC(C)NCCOCCOc1ccc(Cl)c(C)c1C (stereo unspecified)	-11	4	-1	1	-2
SMILES	APP transl inh	BaF3 parental	Ba/F3 V617F tox	KLF5 inh	IEC-6 tox
COc1ccc(Nc2cc(Nc3cccc(OC)c3)ncn2)cc1	.	.	.	-41	14
Cc1ccc(C)c(S(=O)(=O)N2CCN(Cc3ccc(O)c4ncccc34)CC2)c1	56*	1	21	26	-1
CCOC(=O)N1CCN(C(=O)c2cc3c(s2)-c2ccc(Cl)cc2S(=O)(=O)C3)CC1	-7	4	2	-12	-5
CC(=O)CSc1ncnc2nc[nH]c12	4	33*	25*	-18	13
O=C1CCCc2nc3c(cc21)C(O)Oc1c-3ccc2ccccc12 (stereo unspecified)	-157	6	-1	-6	-2
Cc1cc(C)c(S(=O)(=O)/N=C2/C=C(Sc3ncn[nH]3)C(=O)c3ccccc32)cc1C	89*	7	41*	-1	14
COc1ccc(S(=O)(=O)N2CCc3cc(OC)c(OC)cc3C2)cc1	.	-1	1	8	0

Screens from PubChem BioAssay.
